# In the antibiotic and cytotoxicity screens of Wong et al. (2023):
# Out of some 39,000 compounds screened, about 500 (1.3%) were called active. This excerpt belongs to a sample that is enriched for actives.
# System: S. aureus RN4220
# Assay: growth inhibition call (relative growth <= 0.2)
# Conditions: 50 µM
row,Structure (SMILES),growth inhibition call
1,CN(C)CCC=C1c2ccccc2CCc2ccccc21.Cl,inactive
2,C[C@@H]1CCCCO[C@@H](CN(C)Cc2ccc(Cl)c(Cl)c2)[C@@H](C)CN([C@H](C)CO)C(=O)c2cc(NC(=O)C3CCCCC3)ccc2O1,inactive
3,NC(=O)N/N=C/c1ccc([N+](=O)[O-])o1,active
4,C[C@@H]1CCCCO[C@@H](CN(C)C(=O)Nc2ccc(F)cc2)[C@H](C)CN([C@@H](C)CO)C(=O)c2cc(NC(=O)CCC(F)(F)F)ccc2O1,inactive
5,NCC[C@H](O)C(=O)N[C@@H]1C[C@H](N)[C@@H](O[C@H]2O[C@H](CN)[C@@H](O)[C@H](O)[C@H]2O)[C@H](O)[C@H]1O[C@H]1O[C@H](CO)[C@@H](O)[C@H](N)[C@H]1O,active
6,CC1CN(c2c(F)c(N)c3c(=O)c(C(=O)O)cn(C4CC4)c3c2F)CC(C)N1 (stereo unspecified),inactive
7,CC(C)NC(=O)N(C)C[C@@H]1Oc2c(NS(=O)(=O)c3ccc(F)cc3)cccc2C(=O)N([C@H](C)CO)C[C@H]1C,inactive
8,O=C(C[C@@H]1CC[C@H](NC(=O)Cc2ccccn2)[C@H](CO)O1)NCCCN1CCOCC1,inactive
9,COc1cc(C2c3cc4c(cc3C(OC3OC5COC(C)OC5C(O)C3O)C3COC(=O)C23)OCO4)cc(OC)c1O (stereo unspecified),inactive
10,COc1ccc(NC(=O)Nc2ccc3c(c2)C(=O)N([C@H](C)CO)C[C@H](C)[C@H](CN(C)C(=O)C2CCCCC2)OCCCC[C@H](C)O3)cc1,inactive
11,C[C@@H]1CN([C@H](C)CO)C(=O)c2cc(NC(=O)CCC(F)(F)F)ccc2O[C@@H]1CN(C)C(=O)Nc1ccc(C(F)(F)F)cc1,inactive
12,C[C@H]1CN([C@@H](C)CO)C(=O)c2cc(C3=CCCC3)cnc2O[C@H]1CN(C)C(=O)Nc1ccc(C(F)(F)F)cc1,inactive
13,CC(C)(C)C1CCC(OC[C@@H](O)CN2CCC(CN3C(=O)c4cccc5cccc(c45)C3=O)CC2)CC1 (stereo partly specified),active
14,Cc1noc(C)c1S(=O)(=O)Nc1ccc2c(c1)C(=O)N([C@H](C)CO)C[C@H](C)[C@H](CN(C)S(=O)(=O)c1ccc(F)cc1)O2,inactive
15,Cc1ccc2c(c1)c1nc3ccccc3nc1n2Cc1ccccc1,inactive
16,C[C@@H]1CN([C@@H](C)CO)C(=O)c2cc(NC(=O)Nc3ccc(C(F)(F)F)cc3)ccc2O[C@@H]1CN(C)Cc1ccccc1,inactive
17,c1n[nH]nc1SSc1cn[nH]n1,active
18,OC1(c2ccc(Cl)c(C(F)(F)F)c2)CCN(CCCC(c2ccc(F)cc2)c2ccc(F)cc2)CC1 [listing 1 of 2 here],inactive
19,Cc1ccc(S(=O)(=O)Nc2ccc3c(c2)C(=O)N([C@H](C)CO)C[C@H](C)[C@H](CN(C)C(=O)Nc2c(C)noc2C)OCCCC[C@H](C)O3)cc1,inactive
20,COC(=O)OCOc1c2n(ccc1=O)N([C@@H]1c3ccccc3SCc3c1ccc(F)c3F)[C@@H]1COCCN1C2=O,inactive
21,Cc1c2oc3c(C)ccc(C(=O)N[C@@H]4C(=O)N[C@@H](C(C)C)C(=O)N5CCC[C@H]5C(=O)N(C)CC(=O)N(C)[C@@H](C(C)C)C(=O)O[C@@H]4C)c3nc-2c(C(=O)N[C@@H]2C(=O)N[C@@H](C(C)C)C(=O)N3CCC[C@H]3C(=O)N(C)CC(=O)N(C)[C@@H](C(C)C)C(=O)O[C@@H]2C)c(N)c1=O,active

row,Structure (SMILES),growth inhibition call
1,CON=C(C(=O)NC1C(=O)N2C(C(=O)O)=C(CSC(=O)c3ccco3)CSC12)c1csc(N)n1.Cl (stereo unspecified),active
2,CO[C@H]1O[C@H](CO)[C@@H](OC(=O)Nc2ccc(Br)cc2)[C@@H]2OC(=O)[C@H](Cc3cccc(Br)c3)C/C=C/C[C@@H](Cc3cccc(Br)c3)C(=O)O[C@@H]12,inactive
3,Cc1ccc(OC(=O)N(C)C[C@H]2OCc3ccccc3-c3ccccc3C(=O)N([C@@H](C)CO)C[C@@H]2C)cc1,inactive
4,CN(C)CC(=O)N[C@H]1CC[C@H](CCNC(=O)C2CCC2)O[C@@H]1CO,inactive
5,C[C@H]1CN([C@@H](C)CO)C(=O)c2cccc(NC(=O)Nc3ccc(C(F)(F)F)cc3)c2O[C@@H]1CN(C)C(=O)NC1CCCCC1,inactive
6,CCn1cc(C(=O)O)c(=O)c2cnc(N3CCCC3)nc21,inactive
7,C[C@H](CO)N1C[C@H](C)[C@@H](CN(C)S(C)(=O)=O)Oc2c(NC(=O)Nc3ccc(C(F)(F)F)cc3)cccc2C1=O,inactive
8,CN(C)CC#Cc1ccc([C@H]2[C@@H](CO)N3C(=O)CN(C(=O)c4cccnc4)C[C@H]23)cc1,inactive
9,C[C@H]1CN([C@@H](C)CO)C(=O)c2cccc(NC(=O)CCCCCC(=O)Nc3ccccc3N)c2O[C@H]1CN(C)C(=O)Nc1cccc2ccccc12,inactive
10,C[C@H]1CN([C@@H](C)CO)C(=O)CCCn2cc(nn2)CO[C@H]1CN(C)S(=O)(=O)c1ccc(C#N)cc1,inactive
11,C[C@@H]1CN([C@@H](C)CO)C(=O)c2cc(NC(=O)C3CCCCC3)ccc2O[C@@H](C)CCCCO[C@H]1CN(C)C(=O)c1ccccc1,inactive
12,COc1cccc(S(=O)(=O)N(C)C[C@H]2OCc3cn(nn3)CCCC(=O)N([C@H](C)CO)C[C@@H]2C)c1,inactive
13,Cc1ccc(S(=O)(=O)N(c2cccc(-n3cc(CCC(=O)NO)nn3)c2)S(=O)(=O)c2ccc(C)cc2)cc1,active
14,C[C@@H]1CN([C@H](C)CO)C(=O)Cc2cc(NS(C)(=O)=O)ccc2O[C@H]1CN(C)S(=O)(=O)c1cn(C)cn1,inactive
15,C[C@@H]1CCCCO[C@H](CN(C)CC2CCCCC2)[C@H](C)CN([C@@H](C)CO)C(=O)c2cc(NC(=O)Nc3ccc(C(F)(F)F)cc3)ccc2O1,inactive
16,Cc1noc(C)c1S(=O)(=O)N(C)C[C@@H]1OCCCC[C@H](C)Oc2ccc(NC(=O)Nc3cccc4ccccc34)cc2C(=O)N([C@H](C)CO)C[C@H]1C,inactive
17,C[C@@H]1CN([C@@H](C)CO)C(=O)c2cc(NC(=O)Nc3ccc(F)cc3)ccc2O[C@@H](C)CCCCO[C@@H]1CN(C)C(=O)Cc1ccccc1,inactive
18,COc1ccc(CN(C)C[C@@H]2OCCCC[C@H](C)Oc3ccc(NC(=O)CCC(F)(F)F)cc3C(=O)N([C@H](C)CO)C[C@H]2C)cc1,inactive
19,COc1ccc(NC(=O)N(C)C[C@@H]2OCCCC[C@H](C)Oc3ccc(NS(=O)(=O)c4ccc(C)cc4)cc3C(=O)N([C@H](C)CO)C[C@H]2C)cc1,inactive
20,CCCN(C)C[C@H]1OCCCC[C@H](C)Oc2ccc(NC(=O)Nc3ccc(C(F)(F)F)cc3)cc2C(=O)N([C@@H](C)CO)C[C@H]1C,active
21,CCNC(=O)C[C@@H]1CC[C@H]2[C@@H](COC[C@H](O)CN2C(=O)Nc2c(C)noc2C)O1,inactive

row,Structure (SMILES),growth inhibition call
1,Cc1ccc(S(=O)(=O)N(C)C[C@H]2OCCCC[C@H](C)Oc3ccc(NS(=O)(=O)c4ccc(Cl)cc4)cc3C(=O)N([C@H](C)CO)C[C@@H]2C)cc1,inactive
2,Cc1noc(C)c1NC(=O)N(C)C[C@@H]1OCCCC[C@@H](C)Oc2ccc(NC(=O)c3ccccc3)cc2C(=O)N([C@H](C)CO)C[C@@H]1C,inactive
3,CCC1OC(=O)C(C)C(OC2CC(C)(OC)C(O)C(C)O2)C(C)C(OC2OC(C)CC(N(C)C)C2O)C(C)(O)CC(C)C(=O)C(C)C(O)C1(C)O (stereo unspecified),active
4,COc1ccc(cc1)CN1CC[C@]2(CC1)CN([C@H](CO)c1[nH]c3cc(ccc3c12)OC)C(=O)Nc1ccc(cc1)F,inactive
5,CN([NH2+][O-])c1ccc(O)c(O)c1,inactive
6,COC1C(O)CC(=O)OC(C)CC=CC=CC(O)C(C)CC(CC=O)C1OC1OC(C)C(OC2CC(C)(O)C(OC(=O)CC(C)C)C(C)O2)C(N(C)C)C1O (stereo unspecified) [KITASAMYCINS [A1 shown]],active
7,C[C@@H]1CCCCO[C@@H](CN(C)C(=O)c2ccccc2)[C@@H](C)CN([C@H](C)CO)C(=O)c2cc(NC(=O)CCCCCC(=O)Nc3ccccc3N)ccc2O1,inactive
8,CCCCCCCCC=CCCCCCCCC(=O)[O-].[NH3+]CCO,inactive
9,Nc1nc(C(=CCC(=O)O)C(=O)NC2C(=O)N3C(C(=O)O)=CCSC23)cs1 (stereo unspecified),active
10,CC(C)(Sc1cc(C(C)(C)C)c(O)c(C(C)(C)C)c1)Sc1cc(C(C)(C)C)c(OCC(=O)O)c(C(C)(C)C)c1,active
11,OC1(c2ccc(Cl)c(C(F)(F)F)c2)CCN(CCCC(c2ccc(F)cc2)c2ccc(F)cc2)CC1 [listing 2 of 2 here],active
12,Cc1ccc(S(=O)(=O)N(C)C[C@@H]2Oc3ccc(NC(=O)CCN4CCOCC4)cc3CC(=O)N([C@@H](C)CO)C[C@@H]2C)cc1,inactive
13,C[C@H]1CN([C@@H](C)CO)C(=O)c2cc(NC(=O)c3ccncc3)ccc2O[C@@H]1CN(C)S(=O)(=O)c1ccc(F)cc1,inactive
14,C[C@H]1CN([C@@H](C)CO)C(=O)c2cccc(NC(=O)Nc3ccc(C(F)(F)F)cc3)c2O[C@@H]1CN(C)C(=O)Nc1ccccc1,active
15,CC(C)(C)[S@@+]([O-])N1Cc2cc(C(=O)O)nc(-c3ccc(Br)cc3)c2[C@H]1CCO[Si](C)(C)C(C)(C)C,active
16,C[C@@H]1CN([C@H](C)CO)C(=O)Cc2cc(NS(=O)(=O)c3cn(C)cn3)ccc2O[C@H]1CN(C)S(C)(=O)=O,inactive
17,NCCCC[C@@H](N)C(=O)N[C@@H](Cc1c[nH]c2ccccc12)C(=O)N[C@@H](CCCCN)C(=O)O,inactive
18,C[C@@H]1CN([C@@H](C)CO)C(=O)c2cc(NC(=O)CCC(F)(F)F)ccc2O[C@@H]1CN(C)Cc1ccc(Oc2ccccc2)cc1,inactive
19,Cc1cc2nc(C(=O)NC[C@H]3CCCS(=O)(=O)C3)cc(-c3ccccc3Cl)c2c(C)c1-c1ccncc1,inactive
